The list is not random: actives were taken first. Their share in the collection is about 1.2%.
Avidin fluor = green autofluorescence of compounds with avidin beads – biophysical, 488/530 nm, flow cytometry, artefact control, profiling panel. fluorescence (KMESF) at 10 µM. 220,000 tested, 0.38% active. compound fluorescence 488/530 nm; active compounds read high; in the data active = fluorescence above about 47
RGS7-Gao = RGS7-Galphao binding modulators, primary screen, biochemical, multiplexed bead flow cytometry; Guanine nucleotide-binding protein G(o) subunit alpha (Homo sapiens), P09471; actives lie on both sides; binding response (% of control), % at 10 µM; 220,000 tested, 0.35% active; in the data active = binding response below about 49% or above about 150%; inconclusive = no clear call, values can overlap the other calls; inactive = in between;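 note: fluorescent Galphao held in activated GDP-AlF4 state binding bead-coupled RGS7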
Target sequence (P09471 whole entry, looked up): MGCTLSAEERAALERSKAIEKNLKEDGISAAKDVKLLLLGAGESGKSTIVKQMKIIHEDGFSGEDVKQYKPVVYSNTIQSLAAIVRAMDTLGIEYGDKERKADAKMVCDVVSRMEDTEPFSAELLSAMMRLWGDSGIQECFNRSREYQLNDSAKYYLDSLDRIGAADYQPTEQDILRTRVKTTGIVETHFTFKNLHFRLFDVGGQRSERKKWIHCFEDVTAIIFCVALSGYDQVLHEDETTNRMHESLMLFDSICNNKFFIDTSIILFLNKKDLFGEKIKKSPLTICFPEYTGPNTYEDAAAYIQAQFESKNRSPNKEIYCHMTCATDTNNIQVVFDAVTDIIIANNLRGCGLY
RGS8-Gao = RGS8-Galphao binding modulators, primary screen, biochemical, multiplexed bead flow cytometry; Guanine nucleotide-binding protein G(o) subunit alpha (Homo sapiens), P09471; actives lie on both sides; response (percent of control binding), % at 10 µM; 220,000 tested, 0.34% active; AID 1423, 2008; in the data active = response below about 60% or above about 140%; inactive = in between;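 note: Galphao activated as the GDP aluminium fluoride complex binding bead-coupled RGS8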
RGS16-Gao HTS = modulators of RGS16 binding to Galphao, primary screen, biochemical, human proteins, multiplexed bead flow cytometry | Regulator of G-protein signaling 16 (Homo sapiens) + Guanine nucleotide-binding protein … | bead-based flow cytometry RGS16-Galphao binding, fluorescence; actives lie on both sides | AID 1441, 2008 | binding response (% of control), % at 10 µM | 220,000 tested, 0.38% active;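 note: Galphao activated by GDP with aluminum fluoride before binding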
Target sequence (O15492 whole entry, looked up): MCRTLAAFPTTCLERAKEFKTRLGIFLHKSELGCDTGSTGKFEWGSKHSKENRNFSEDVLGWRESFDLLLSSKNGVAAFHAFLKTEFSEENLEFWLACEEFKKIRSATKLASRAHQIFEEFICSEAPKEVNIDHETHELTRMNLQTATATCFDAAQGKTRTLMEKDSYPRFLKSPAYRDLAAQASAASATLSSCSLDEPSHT
Target sequence (P09471 whole entry, looked up): as the sequence (P09471 whole entry, looked up) above
GSH fluor = compound fluorescence on glutathione beads, profiling panel, artefact control, biophysical, 488/530 nm, flow cytometry. GSH beads flow cytometry, compound fluorescence 488/530 nm; active compounds read high. fluorescence (KMESF) at 10 µM. 190,000 tested, 0.25% active. AID 1776, 2009; in the data active = fluorescence above about 89;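 note: glutathione beads carrying GST-tagged Bcl family fusion proteins plus one bare bead set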
RGS4-Gao reg = modulators of RGS4 binding to Galphao, primary screen, biochemical, multiplexed bead flow cytometry; actives lie on both sides; binding response (% of control), % at 10 µM; 220,000 tested, 0.33% active; AID 1415, 2008; in the data active = binding response below about 49% or above about 150%; inactive = in between;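 note: fluorescent Galphao activated with aluminum fluoride binding bead-coupled RGS4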
RGS4-Gao HTS = modulators of RGS–Galpha-o binding, primary screen, biochemical, multiplexed beads, flow cytometry, RGS4/7/8/16/19; RGS4–Galpha-o binding response, % at 10 µM; multiplexed bead flow cytometry; AID 1504, 2009; shares compounds with RGS16-Gao HTS; 1,600 tested, 99% active;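 note: fluorescently labeled Galpha-o bound to GDP with aluminium fluoride binding biotinylated RGS beads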
Avidin counter = disruption of biotin probe capture by avidin, counter-screen for RGS protein interaction modulators, biochemical, flow cytometry, bead-based | 1,700 tested, under 10 active | streptavidin beads, fluorescein-biotin binding | inhibition, % at 10 µM | shares compounds with RGS16-Gao HTS;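 active = inhibition above 50%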;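 note: median green fluorescence of gated singlet beads compared with DMSO control wells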
RGS8-Gao single = RGS8-Galphao binding modulators, confirmation, biochemical, multiplexed bead flow cytometry, single concentration; 1,700 tested, 3% active; binding response (% of control), % at 10 µM; shares compounds with RGS16-Gao HTS; bead-based flow cytometry RGS8-Galphao binding, fluorescence; actives lie on both sides; in the data active = binding response below about 72% or above about 130%; inactive = in between;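 note: Galphao activated as GDP AlF4 complex before binding bead RGS8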
RGS7-Gao confirm = RGS7-Galphao binding modulators, confirmation, biochemical, multiplexed bead flow cytometry, single concentration. shares compounds with RGS16-Gao HTS. bead-based flow cytometry RGS7-Galphao binding; actives lie on both sides. response (percent of control binding), % at 10 µM. 1,700 tested, 7.8% active. AID 1837, 2009; in the data active = response below about 75% or above about 130%; inactive = in between;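 note: fluorescent Galphao activated with GDP and aluminum fluoride binding bead-coupled RGS7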
RGS16-Gao single = modulators of RGS16-Galphao protein binding, confirmation, biochemical, single concentration, multiplexed bead flow cytometry; shares compounds with RGS16-Gao HTS; bead-based flow cytometry; actives lie on both sides; response (% of control binding), % at 10 µM; 1,700 tested, 4% active; in the data active = response below about 74% or above about 130%; inactive = in between;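 note: Galphao activated as the GDP aluminium fluoride complex binding bead-coupled RGS16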
RGS4-Gao confirm = modulators of RGS4-Galphao protein binding, confirmation, biochemical, single concentration, multiplexed bead flow cytometry | shares compounds with RGS16-Gao HTS | actives lie on both sides | binding response (% of control), % at 10 µM | 1,700 tested, 4% active; in the data active = binding response below about 74% or above about 130%; inactive = in between
RGS19-Gao conf = regulators of RGS19-Galphao binding, confirmation, biochemical, single point, multiplexed bead flow cytometry. shares compounds with RGS16-Gao HTS. bead-based flow cytometry RGS19-Galphao binding; actives lie on both sides. response (percent of control binding), % at 10 µM. 1,700 tested, 5% active. AID 1841, 2009; in the data active = response below about 50% or above about 160%; inactive = in between
Of the large screens only hits and unclear results are named; the others gave an inactive call (follow-up assays come after a bar, where shown); [ ] = dose if it differs, or a comment. Unless noted, the rule behind the calls is not given here.

CCOc1ccccc1NC(=O)CN(C)S(=O)(=O)c1ccc(OC)c(C)c1	none
C=C(C)c1cccc(C(C)(C)NC(=O)N2CCCCC2CC)c1 (stereo unspecified)	RGS8-Gao 172[activator] | RGS4-Gao HTS 142
O=C1C(=O)N(Cc2ccccc2)C(=O)N1CCOc1ccccc1	RGS8-Gao 58 | RGS4-Gao HTS 56 | Avidin counter inactive | RGS8-Gao single inactive | RGS7-Gao confirm inactive | RGS16-Gao single inactive | RGS4-Gao confirm inactive | RGS19-Gao conf inactive
O=C(O)CC(=O)Nc1ccccc1C(=O)O	none
O=C(Nc1cccc([N+](=O)[O-])c1)c1ccn[nH]1	none
CC(CN1CCCCC1)C(=O)NNC(=O)C12CC3CC(CC(C3)C1)C2 (stereo unspecified)	none
Cc1ccnc2nc(C(=O)NC3=NCCS3)nn12	none
COc1ccc(C(=O)c2ccccc2)c(OCC(=O)NC2CC2)c1	none
O=[N+]([O-])c1ccc(N2CCN(C(=S)c3cccc([N+](=O)[O-])c3)CC2)cc1	RGS7-Gao inconclusive (no result: GSH fluor)
COc1cc(NC(=O)SC2=NCCS2)cc(OC)c1	RGS7-Gao inconclusive, RGS4-Gao reg 40.7 (no result: GSH fluor) | Avidin counter inactive | RGS8-Gao single inactive | RGS7-Gao confirm inactive | RGS16-Gao single inactive | RGS4-Gao confirm inactive | RGS19-Gao conf inactive
COc1ccccc1NC(=O)c1ccc(CSc2ncccn2)cc1	none
Clc1ccc(/C(Cc2nc3ccccc3[nH]2)=N\Nc2ccccc2)cc1	none
COC(=O)c1sc2ccccc2c1N	none
Cc1nc2c(cnn2-c2ccc(Cl)cc2)c(=O)n1-c1ccc(N2CCC(C)CC2)cc1	RGS7-Gao 171[activator], RGS4-Gao reg 150[activator] | Avidin counter inactive | RGS8-Gao single inactive | RGS7-Gao confirm inactive | RGS16-Gao single inactive | RGS4-Gao confirm inactive | RGS19-Gao conf inactive
CCCC(CCC)C(=O)Nc1ccc2c(c1)N(C(=O)CN1CCN(C)CC1)c1ccccc1CC2	RGS16-Gao HTS 253[activator] | RGS4-Gao HTS 121 | Avidin counter inactive | RGS8-Gao single inactive | RGS7-Gao confirm inactive | RGS16-Gao single inactive | RGS4-Gao confirm inactive | RGS19-Gao conf inactive
CC1CCC2(CC1)NC(CO)(CO)CO2 (stereo unspecified)	none
CCOC(=O)/C(=N\Nc1ccccc1)S(=O)(=O)c1ccccc1	none (no result: Avidin fluor, RGS7-Gao, RGS8-Gao, RGS16-Gao HTS, RGS4-Gao reg) | Avidin counter inactive | RGS8-Gao single inactive | RGS7-Gao confirm inactive | RGS16-Gao single inactive | RGS4-Gao confirm inactive | RGS19-Gao conf inactive
C=CCn1c(C(CCC(C)C)CC(C)(C)O)n[nH]c1=S (stereo unspecified)	none
O=C(Cc1n[nH]c(=O)c2ccccc12)OCC(=O)c1ccc2c(c1)OCCO2	none
Cc1ccccc1CSc1nn2c(=O)c(C)nnc2s1	RGS7-Gao 211[activator] | RGS4-Gao HTS 116 | Avidin counter inactive | RGS8-Gao single inactive | RGS7-Gao confirm inactive | RGS16-Gao single inactive | RGS4-Gao confirm inactive | RGS19-Gao conf inactive
CCCc1cc(-c2nc(-c3ccc(Br)cc3)cs2)ccn1	RGS16-Gao HTS -6.4 | RGS4-Gao HTS 83 | Avidin counter inactive | RGS8-Gao single inactive | RGS7-Gao confirm inactive | RGS16-Gao single inactive | RGS4-Gao confirm inactive | RGS19-Gao conf inactive
O=c1[nH]c2ccccc2nc1C(F)(F)F	RGS7-Gao inconclusive, RGS4-Gao reg 173[activator] (no result: GSH fluor) | Avidin counter inactive | RGS8-Gao single inactive | RGS7-Gao confirm inactive | RGS16-Gao single inactive | RGS4-Gao confirm inactive | RGS19-Gao conf inactive
Cc1ccc(NS(=O)(=O)c2ccc(OCC(=O)NCc3cccnc3)cc2)cc1	RGS16-Gao HTS 23 | RGS4-Gao HTS 89 | Avidin counter inactive | RGS8-Gao single inactive | RGS7-Gao confirm inactive | RGS16-Gao single inactive | RGS4-Gao confirm inactive | RGS19-Gao conf inactive
Cc1nc2ccccn2c1-c1ccnn1S(=O)(=O)c1ccc(F)cc1	RGS7-Gao inconclusive (no result: GSH fluor)
COc1cc([N+](=O)[O-])c(OC)cc1SCc1n[nH]c(=S)n1-c1ccc(F)cc1	RGS7-Gao inconclusive (no result: GSH fluor)
Cc1ccc(C(=O)NCCc2nc3ccccc3[nH]2)cc1[N+](=O)[O-]	none
O=C(CSc1nnc(SCc2ccc(Cl)cc2)s1)c1ccc2c(c1)OCO2	none
CSCCC(NC(=O)C1CCCCC1)c1nc2ccccc2[nH]1 (stereo unspecified)	none (no result: Avidin fluor, RGS7-Gao, RGS8-Gao, RGS16-Gao HTS, GSH fluor) | Avidin counter inactive | RGS8-Gao single inactive | RGS7-Gao confirm inactive | RGS16-Gao single inactive | RGS4-Gao confirm inactive | RGS19-Gao conf inactive
CCOc1ccc(NC(=S)N(C)C)cc1	RGS7-Gao inconclusive (no result: GSH fluor)

From PubChem
